Bioassay records (PubChem BioAssay)
Rows were chosen to be rich in hits. Some 27% of all compounds tested hit in one or more screens of this group.
sEH inh – inhibitors of human soluble epoxide hydrolase. P34913. recombinant human sEH enzymatic activity assay. inhibition, % at 2 µM. hit rate 0.34% among 91,000; in the data active means inhibition above about 80%
Target sequence (P34913 whole entry, looked up): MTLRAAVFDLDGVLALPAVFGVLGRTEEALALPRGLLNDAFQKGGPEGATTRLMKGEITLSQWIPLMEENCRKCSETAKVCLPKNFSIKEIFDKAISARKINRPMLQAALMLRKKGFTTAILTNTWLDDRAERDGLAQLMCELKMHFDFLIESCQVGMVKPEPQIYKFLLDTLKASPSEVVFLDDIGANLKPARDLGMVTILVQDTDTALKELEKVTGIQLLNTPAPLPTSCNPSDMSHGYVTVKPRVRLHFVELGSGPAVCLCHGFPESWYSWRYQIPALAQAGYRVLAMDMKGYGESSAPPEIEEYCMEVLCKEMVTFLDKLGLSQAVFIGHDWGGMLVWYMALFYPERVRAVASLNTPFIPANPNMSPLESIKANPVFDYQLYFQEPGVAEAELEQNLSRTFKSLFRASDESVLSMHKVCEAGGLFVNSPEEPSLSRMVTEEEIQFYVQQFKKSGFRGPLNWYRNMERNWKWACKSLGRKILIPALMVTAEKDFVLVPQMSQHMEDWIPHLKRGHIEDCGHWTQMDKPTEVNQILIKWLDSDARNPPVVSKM
CYP2C19 act – activators of human cytochrome P450 2C19; 96,000 tested, under 10 active; P33261; recombinant CYP2C19, luciferin-H EGE luminescence; stronger effect = higher value; 0 = fully inhibited enzyme, 1 = untreated enzyme; activation factor at 5 µM;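 active means activation factor of at least 2 at 5 µM in the primary screen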;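 further: 0 = wells with 2.5 mM tranylcypromine and 1 = vehicle-only wells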
sEH act – activators of human soluble epoxide hydrolase | purified human sEH enzymatic activity, activator screen | activation, % at 2 µM | hit rate 0.04% among 91,000 | P34913; in the data active means activation above about 37%
CYP2C9 inhib – inhibitors of human CYP2C9; P11712; CYP2C9 Supersomes, luciferin-H conversion, luminescence; inhibition, % at 5 µM; hit rate 20% among 96,000; AID 777;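 active means blocking of liver enzyme CYP2C9 beyond about 50% at 5 µM, limit read from the data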
CYP2C19 inh – human CYP2C19 inhibition; CYP2C19 Supersomes, luciferin-H EGE luminescence, 30 min; inhibition, % at 5 µM; hit rate 21% among 96,000;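 active means CYP2C19 inhibition above a set limit at 5 µM in the primary screen, cut at about 50% in these data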;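 further: plate controls were negative control wells for no effect and 2.5 mM tranylcypromine positive control for full effect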
CYP2C9 act – CYP2C9 (human) activation; hit rate 1.4% among 96,000; activation factor at 5 µM; AID 1024; recombinant CYP2C9, luciferin-H conversion, luminescence; stronger effect = higher value; factor 1 = untreated enzyme, 0 = blocked; P11712;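 active means activation factor of 2 or more for CYP2C9 at a 5 µM dose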;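 further: 0 = sulfaphenazole-blocked wells and 1 = vehicle-only wells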
* hit, by the source's call; . = not tested or not shown.

SMILES | sEH inh | CYP2C19 act | sEH act | CYP2C9 inhib | CYP2C19 inh | CYP2C9 act
O=C(CC1CC2CCC1C2)NCc1cccs1 (stereo not given) | 22 | 0.3 | -24 | 19 | 66* | 0.8
CCCS(=O)(=O)N1CCN(C(=O)COc2ccc(OC)cc2)CC1 | -5 | 0.9 | 4 | 16 | 12 | 0.8
CCOc1ccccc1-c1nc(-c2ccc(NC(=O)Cc3ccc(OC)cc3)cc2)no1 | 0 | 0.4 | 1 | -90 | 56* | 1.9
COc1ccc(C2=NN(CN3C(=O)C(=O)c4ccccc43)C(c3ccc(C)cc3)C2)cc1 (stereo not given) | 3 | 0.5 | -2 | 76* | 51* | 0.2
Cc1ccc(-n2c(CSc3nc(C)cc(C)n3)nnc2SCC(=O)N2CCCC2)cc1 | -4 | 1 | 4 | 3 | -4 | 1
CC(=O)Nc1ccccc1Nc1cc(C#N)c(C#N)cc1[N+](=O)[O-] | -12 | 0.9 | 12 | 3 | 13 | 1
O=C1Nc2ccc(F)cc2C12SCCS2 | -3 | 0.6 | 2 | -127 | 43 | 2.3*
Cc1ccc(Cn2nnc3c(=O)[nH]c(C4CCN(S(=O)(=O)c5cc(C)ccc5C)CC4)nc32)cc1 | -3 | 0.2 | 5 | 97* | 79* | 0
c1cncc(-c2nc(-c3cccs3)cs2)c1 | -14 | 0.3 | 14 | 27 | 70* | 0.7
CCOc1cc(NC(=O)c2ccccc2[N+](=O)[O-])c(OCC)cc1NC(=O)CC(C)C | -7 | 1 | 10 | -5 | -5 | 1
O=C(Nc1nnc(COc2ccccc2)s1)c1ccco1 | -10 | 0.9 | 8 | 21 | 11 | 0.8
CC(=O)N1CCn2c3ccc(C)cc3c3cccc1c32 | 6 | . | -3 | . | . | .
COCCn1nnnc1C(c1ccc(C(F)(F)F)cc1)N1CCOCC1 (stereo not given) | -5 | 0.7 | 7 | 13 | 27 | 0.9
CCc1ccc(NC2=NCC(=O)N2Cc2ccc3c(c2)OCO3)cc1 | . | 0.6 | . | 58* | 36 | 0.4
CC1=C(C(=O)Nc2ccccc2)C(c2ccc(C)o2)n2c(s/c(=C/c3ccccc3)c2=O)=N1 (stereo not given) | 10 | 0.3 | -12 | 87* | 72* | 0.1
CC(C)OC(=O)c1nnc(Cc2ccc(F)cc2)o1 | 8 | 0.1 | -4 | 2 | 89* | 1
O=C(Nc1ccc(Cl)cc1)c1cc(S(=O)(=O)N2CCOCC2)cs1 | 54 | 0.9 | -55 | 35 | 8 | 0.7
CCOC(=O)C1=C(C)N(c2ccccc2)C(=O)C1 | 6 | . | -8 | . | . | .
Cc1cc2c(c(=O)o1)C(C(C)C)C(C#N)=C(N)O2 (stereo not given) | 9 | 0.4 | -10 | 0 | 57* | 1
Cc1nnc(NC(=O)Cn2cnc3c2c(=O)n(C)c(=O)n3C)s1 | -5 | . | 5 | . | . | .
CC(Oc1ccc(-c2ccccc2)cc1)C(=O)N1CCOCC1 (stereo not given) | -5 | 0.5 | 6 | 56* | 55* | 0.4
O=C(COC(=O)c1ccco1)Nc1ccccc1 | -6 | 0.4 | 6 | 18 | 58* | 0.8
O=C(O)c1cc(S(=O)(=O)N2CCOCC2)ccc1N1CCOCC1 | -13 | 1.1 | 16 | -21 | -5 | 1.2
CCOC(=O)C(NCc1ccc2c(c1)OCO2)(NC(=O)c1ccccc1)C(F)(F)F (stereo not given) | 2 | 0 | 1 | 74* | 96* | 0.3
CC1(C(=O)N2CC3(CC(c4ccccc4)=NO3)C[C@H]2C(=O)NCC(N)=O)CC1 (stereo not given in full) | 11 | 0.9 | -10 | -12 | 7 | 1.1
SMILES | sEH inh | CYP2C19 act | sEH act | CYP2C9 inhib | CYP2C19 inh | CYP2C9 act
OC1CC(c2ccco2)NC2(CCCCC2)C1 (stereo not given) | . | 1.2 | . | -26 | -18 | 1.3
COCCN1Cc2cccc(C(=O)NC(C)c3cccs3)c2C1=O (stereo not given) | -7 | 0.4 | 8 | 28 | 63* | 0.7
O=C(NCCO)c1ccc2[nH]c3ccccc3c2c1 | -9 | 0.1 | 9 | 16 | 91* | 0.8
Cc1nnc(NC(=O)c2ccc(C)c(S(=O)(=O)N3CCCCCC3)c2)s1 | -2 | 1 | -3 | -9 | -4 | 1.1
C=CCn1c(COc2ccccc2)nnc1SC(C)C(=O)N/N=C/c1cc(Cl)ccc1O (stereo not given) | 2 | 0.6 | -1 | 50* | 35 | 0.5
N=c1n(CC(=O)O)c2ccccc2n1Cc1ccccc1Cl | -4 | 1.1 | 3 | -24 | -14 | 1.2
CCOc1ccc(C2CC(c3cccc(OC)c3OC)n3nnnc3N2)cc1Cl (stereo not given) | . | 0 | . | 89* | 98* | 0.1
O=C(Nc1nc2ccccc2n1CCOc1ccccc1)c1ccco1 | . | 0.4 | . | 38 | 58* | 0.6
CC(C)COC(=O)C(C#N)c1nc2ccccc2nc1N1CCN(Cc2ccc3c(c2)OCO3)CC1 (stereo not given) | 24 | 0.5 | -22 | 79* | 49 | 0.2
O=C(O)c1ccccc1S(=O)(=O)NCC(O)COc1ccc(Br)cc1 (stereo not given) | -11 | 0.9 | 6 | 26 | 12 | 0.7
O=c1[nH]c(Cc2ccccc2)nc2scc(-c3ccccc3)c12 | -8 | 0.9 | 6 | 35 | 15 | 0.6
CCOC(=O)c1ccc(CNC(=O)c2cc(C(C)(C)C)oc2C)o1 | -7 | 0.1 | 7 | 76* | 90* | 0.2
Cc1ccc(N(CN2CCCC2=O)C(=O)c2ccc(OC(C)C)cc2)cc1 | -4 | 0.7 | 5 | 13 | 34 | 0.9
O=S(=O)(c1ccc(Br)s1)N1CCc2ccccc2C1 | 1 | . | -2 | . | . | .
CCc1ccc(N/C(SCc2ccccc2C)=C(/C#N)C(=O)NCc2ccco2)cc1 | 2 | 0.4 | -5 | 64* | 57* | 0.4
CS(=O)(=O)N(CC(=O)NC1CCCC1)c1ccc2c(c1)OCCO2 | -2 | 0.8 | 2 | 9 | 21 | 0.9
Fc1ccc(NC(=S)NN=C2CCCCCC2)cc1 | 5 | 0.9 | -5 | 8 | 10 | 0.9
CCCCNC(=O)c1sc2nc(C)cc(COC)c2c1-n1cccc1 | 17 | 0.6 | -15 | 44 | 36 | 0.6
Cc1cc(O)cc(O)c1-c1onc(C(F)(F)F)c1-c1cscn1 | 9 | 0.2 | -8 | 17 | 80* | 0.8
Cc1sc2nc3n(c(=O)c2c1C)NC(=O)CC3 | -14 | . | 14 | . | . | .
CCOC(=O)Cc1nnc(NC(=O)COc2ccc(C)cc2)s1 | -6 | 1 | 5 | 49 | 2 | 0.5
O=C1/C(=C/c2cccs2)N=C(c2cccs2)N1Nc1ccccc1 | 9 | 1 | -13 | 93* | 3 | 0.1
Cc1cc(C(=O)OCC(=O)c2ccc(Br)s2)no1 | -8 | 0.8 | 8 | 66* | 17 | 0.3
COC(=O)c1ccccc1NC(=O)C12CCC(C)(C(=O)O1)C2(C)C (stereo not given) | 9 | 0.4 | -7 | 10 | 57* | 0.9
CCOc1ccc(C2CC(=O)NC(SC)=C2C#N)cc1 (stereo not given) | . | 0.6 | . | 56* | 36 | 0.4
Cc1ccc2cc(C#N)c(NCCNC(=O)C3CC3)nc2c1C | . | 0.5 | . | 64* | 49 | 0.4
CCCCN(CCCC)C(=O)/C=C/c1cccc([N+](=O)[O-])c1 | -9 | 0.3 | 8 | 60* | 72* | 0.4
COc1ccccc1OCCCn1c(=O)oc2ccccc21 | 2 | 0 | -4 | 32 | 100* | 0.7
Cn1c(Cc2ccccc2)nnc1SCC(=O)Nc1ccc2c(c1)OCO2 | -7 | 0.1 | 4 | 55* | 87* | 0.5
